From PubChem BioAssay (Tox21)
Records with an inconclusive call do not appear. Calls of active or inactive are those of the source. Calls follow the shape of the dose curve; as a rule, active = well fitted cell-killing curve with a large enough effect in the repeat runs (not every such curve was filed as active); inconclusive = weak or mixed curves, or effect the other way; inactive = no such curve, though single readings can be large or run the other way.

Assay: qHTS assay to identify small molecule antagonists of the estrogen related receptor signaling pathway with the pleiotropic PPARgamma coactivator (PGC) from Tox21 10K library - cell viability counter screen (AID 1224840); also: nearly all actives have a fitted effect of over 40% in size
Settings: PGC/ERR reporter cells viability, CellTiter-Fluor, 17.5 h; series mostly up to 92.4 µM; viability change, negative = cytotoxic: at the top concentration
From the text: National Center for Advancing Translational Sciences [NCATS]
NIH Chemical Genomics Center [NCGC]
U.S. Environmental Protection Agency [EPA]
National Institutes of Environmental Health Sciences [NIEHS]
National Toxicology Program [NTP]
U.S. Food and Drug Administration [FDA]
Estrogen related receptors (ERRs), the first orphan nuclear receptors discovered, play an important role in the control of cellular energy metabolism. ERRs are required for high-energy production in response to the environmental challenges. The pleiotropic PPARgamma coactivator (PGC) is a major partner of ERR and a key regulator in energy homeostasis. Together they have been implicated in the etiology of metabolic disorders such as Type 2 diabetes and metabolic syndrome. ERR-alpha was also identified as an adverse marker for breast cancer progression; ERR-alpha-positive tumors have a poor prognosis. To screen and to identify environmental compounds that perturb the ERR and PGC/ERR signaling pathways could provide valuable information for potential therapeutic or preventive measures in the treatment of metabolic disease. To differentiate true PGC/ERR antagonists or agonist from cytotoxic substances, the assay is multiplexed with cell viability assay.
Tox21 Assay Protocol Summary:
The PGC/ERR cells were dispensed at 2,000 cells/5 ul/well in 1536-well white plates using a Multidrop dispenser. After the assay plates were incubated at a 37 C/5% CO2 incubator for 6 hours, 23 nL of compounds dissolved in DMSO, positive and negative controls or DMSO only was transferred to the assay plate by a pin tool. The plates were incubated at 37 C for 17.5 hours. 1 ul/well of CellTiter-Fluor reagent was added into the assay plates using a Flying Reagent Dispenser. After 30-minute incubation at 37 C/5% CO2, the fluorescence intensity in the plates was measured using a ViewLux plate reader.
% is scaled to controls: 0 for no effect and ±100 for the full control effect; potency is read from the fitted curve at half-maximal effect.

SMILES | viability change, negative = cytotoxic | Potency
COC(=O)c1ccccc1S(=O)(=O)NC(=O)N(C)c1nc(C)nc(OC)n1 | -0.369% (inactive) | 
CCS(=O)(=O)CCSP(=O)(OC)OC | -9.21% (inactive) | 
N#Cc1c(Cl)cccc1Cl | -0.213% (inactive) | 
C[N+](=O)[O-] | -3.39% (inactive) | 
c1cc2c(c(N3CCNCC3)c1)OCCO2 | 2.51% [at 42.5 µM] (inactive) | 
CC(=O)CCc1ccc2c(c1)OCO2 | 2.51% (inactive) | 
COc1ncc(F)c2nc(S(=O)(=O)Nc3c(F)cccc3F)nn12 | 1.19% [at 42.5 µM] (inactive) | 
C[N+](C)=CCl | 9.62% (inactive) | 
CC1CCCCC1NC(=O)Nc1ccccc1 (stereo not given) | -0.907% (inactive) | 
O=[N+]([O-])c1cccc(O)c1 | 2.98% (inactive) | 
OC(Cn1cncn1)(c1ccc(F)cc1)c1ccccc1F (stereo not given) | 0.639% (inactive) | 
Oc1c(Cl)cccc1Cl | -0.188% (inactive) | 
CC1CCC(=O)O1 (stereo not given) | 11.7% (inactive) | 
CC(C)CP(=S)(S)CC(C)C |  | 2.73 µM (active)
COc1cc2c(cc1OC)[C@@]13CCN4CC5=CCO[C@H]6CC(=O)N2[C@H]1[C@H]6[C@H]5C[C@H]43 | -0.541% (inactive) | 
[As]#[In] | 4.22% (inactive) | 
NC(=O)c1cc([N+](=O)[O-])cc([N+](=O)[O-])c1 | 1.21% [at 42.5 µM] (inactive) | 
CC1=C(C(=O)O)N2C(=O)[C@@H](N)[C@H]2SC1 | -5.15% [at 19 µM] (inactive) | 
CCC(Cl)[N+](=O)[O-] (stereo not given) | 0.849% (inactive) | 
O=P(O)(Oc1ccccc1)Oc1ccccc1 | 3.84% (inactive) | 

SMILES | viability change, negative = cytotoxic | Potency
CCCSC(=O)Cl | 7.23% (inactive) | 
BrCCCCCCBr | -3.32% (inactive) | 
COc1cccc2c1cc([N+](=O)[O-])c1c(C(=O)O)cc3c(c12)OCO3 |  | 30.6 µM (active)
ClCC(Cl)(Cl)Cl | 3.48% (inactive) | 
O=C1c2ccccc2C(=O)c2ccccc21 | 4.21% [at 19 µM] (inactive) | 
CCCCOC(=O)c1ccccc1C(=O)O | 3.27% (inactive) | 
COc1cc(OC)nc(NC(=O)NS(=O)(=O)c2ncccc2OCC(F)(F)F)n1 | -0.763% (inactive) | 
CNNC | 0.191% (inactive) | 
N#CCNCC#N | -0.666% (inactive) | 
O=C(CCN1CC1)OCC(CO)(COC(=O)CCN1CC1)COC(=O)CCN1CC1 | 9.43% (inactive) | 
CC(C(=O)c1ccccc1)N(C)C (stereo not given) | 1.17% [at 42.5 µM] (inactive) | 
O=C(N[C@H]1CN2CCC1CC2)c1cc2ccoc2cn1 | -1.78% (inactive) | 
O=NN1CCN(N=O)CC1 | 0.0528% (inactive) | 
CCCCc1ccc(O)cc1 | -0.0909% (inactive) | 
COP(=S)(OC)Oc1c(Cl)cc(C)cc1Cl | 0.0385% (inactive) | 
O=C(Cc1ccccc1)OCc1ccccc1 | -23.2% (inactive) | 
CCc1cc2c(s1)-n1c(C)nnc1CN=C2c1ccccc1Cl | 1.46% [at 42.5 µM] (inactive) | 
CCOP(=O)(N=C1SCCS1)OCC | 2.54% (inactive) | 
NC(=O)O | -1.52% (inactive) | 
COC(=O)C(c1ccccc1)C1CCCCN1 (stereo not given) | 0.882% (inactive) | 
